Measured values from PubChem BioAssay AID1508600 (Functional Genomics Laboratory (NCATS/FGL), 2020).
Hit rate of the full screen: of about 53,000 sequences, about 3,700 (7%) were called active. The entries come from a sample that favours actives as a whole. Unmarked numbers belong to inactive results.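 Rule for the calls: active = gene knockdowns whose robust z-score for IL-1 alpha signal is at least 2 or at most -2, so actives lie on both sides; inactive = the rest.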

Experiment: Components of the Cytosolic LPS Sensing Pathway: Gene Identification via Genome-wide siRNA Screen;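 note: robust z of the log signal after scaling to non-targeting control siRNA wells of the plate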
Settings: RAW264.7 macrophages, IL-1a HTRF, actives lie on both sides, screened at 100 nM (by protocol), cells primed 5 h with Pam3CSK4 first
Method in brief: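 RAW264.7; siRNA 100 nM final, RNAiMAX, 48h 37 degrees C; Pam3CSK4 5 h; LipidA + TransIT-TKO 24 h; IL-1a HTRF; CellTiter-Glo viability; robust z vs negative-control median.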

Row | Sequence | z-score
1 | GGCCACGUUUCUCUUCACCTT against Nyx | -1.12
2 | GCACGAGAGACAUUUCUCCTT against Kat7 | -2.32 (active)
3 | GGAAGUUUGUAGAGUAUGUTT against Xylt1 | -0.187
4 | GCGAGGUGAAAAGCUUCUGTT against Sobp | -0.433
5 | CCGACUGUUAAAGUGGUGUTT against Arih1 | 0.608
6 | GGUUUCUUCAUCUUGUAUUTT against Gjd4 | 0.184
7 | GGUGGCCCAGUCUAAAGAATT against R74862 | 0.872
8 | GGAAAGACCACCAAAUCCCTT against Dpy30 | 1.48
9 | CCCUGUUAUUAUCUUGAUUTT against Arv1 | -1.16
10 | GGCUUCAUAAGAUCAAAGATT against Lca5l | -2.88 (active)
11 | GCAUCGUCCUCCAAAGAUUTT against Sf3b1 | -3.01 (active)
12 | CGCAGGACUAUAAACUGAATT against Ptdss2 | 0.954
13 | GUGCAGAUAUCUUUAGCAATT against Olfr159 | -0.958
14 | GCCUCUGUUCCAUCUUGGATT against F830104G03Rik | 1.61
15 | ACCUCAAGACAGUGCAAAUTT against H2bc4 | -1.41
16 | CCCGUUGUAUACAAAUACCTT against Tmem41b | 0.579
17 | GGAGAAUCCUGUUUUUUGUTT against Elp4 | 0.43
18 | GCUCCUUAGAGAGAGUAUUTT against Sod3 | -0.399
19 | GGAGGAAAGACGAAUCAACTT against Clcn7 | 1.44
20 | CCGCUAUAUCACGGAGCAGTT against En1 | 2.45 (active)
21 | GGGUCUCCGAAACUACUUATT against Tmem144 | 0.00626
22 | CCUUUCCUACUCUGUACCCTT against Abcg1 | 2.22 (active)
23 | CCCGUGCCUUCCUUAAAGCTT against Ggt6 | 0.327

Row | Sequence | z-score
24 | GGACCUUUAGCUGGUUUAGTT against Sowaha | 0.559
25 | GCUCUCACCAUCAGAGAAATT against Trpc4 | -0.12
26 | GGAUUCAGCAAAUGCUUCCTT against Rcor3 | 2.31 (active)
27 | GGUACAGCUGGUUCUCUUUTT against Olfr1018 | 1.2
28 | GGAACAAAUCCUGGAACUGTT against Zfp449 | 1.15
29 | CCACUAAUUACAGUAACAUTT against Akr1c20 | -1.11
30 | GGAAAUUUCAGAGCUCAAGTT against Trpc2 | -2.81 (active)
31 | UGUGGUGAACCCAAUGCACTT against Klk1b22 | -3.28 (active)
32 | CGGCGAUGGAAAAAAAUUUTT against Tmem178 | 1.04
33 | GGACCAGAAAUACAUUUUCTT against Arhgef2 | -0.288
34 | GGAAGACAUUCACGAUUGUTT against Deptor | -0.0976
35 | GCUAGAGCUCACCAAAUAATT against Fam83a | 0.759
36 | GGUGUCUGCUUCUUCAAAGTT against Slc25a26 | -2.33 (active)
37 | GGAAUUUAGAAAAUGUGACTT against Vmn1r227 | -2.67 (active)
38 | GCAGACAAUAUCUCUGAAUTT against Olfr459 | -0.942
39 | CGAUACACUGGUGCCCUAUTT against Tmem201 | -0.158
40 | GGUUAUUACCCAGUUCACGTT against Pramel1 | -0.668
41 | GCCCACGUAUUUGUCUGCUTT against Sprn | -2.58 (active)
42 | GGCAUUACAGUGUUUCUGCTT against Tgfbr1 | -0.288
43 | GCCAUUUGAAGGCUUUUGUTT against D130079A08Rik | -0.555
44 | CCAUAUGUGAUUUGUCUUGTT against Cacnb2 | -0.706
45 | CGAACAGAAACAGUUAUUATT against Gbp2 | 1.01
46 | GGAUGCGCUGAUAUCAGUATT against Olfr370 | 1.3

Row | Sequence | z-score
47 | GCCACUCACCUGUAGUUCUTT against BC049715 | 0.0758
48 | GGAACCUAAUUGAAUGGCUTT against Cmbl | 0.985
49 | CCUGUAGAUUCAAUUAGAGTT against Vkorc1l1 | -0.206
50 | GCACUGGAAAUUGUAUAAATT against Hyal6 | 2.19 (active)
51 | GGGACUCAGUGUUUAUUGATT against Thsd4 | 0.216
52 | GGAGAACAUAAUGAAAUCUTT against Fam50a | -0.0744
53 | GGAUGUCUGGAAUGAAACATT against Slc17a4 | -3.16 (active)
54 | CCUUUUUGCUGAAUGUGGATT against Aard | 0.798
55 | GAAUCCGAGAUACGAGCCUTT against H2-D4 | 0.0829
56 | GGGUCCUAAGACUAUUGAUTT against Eif4g1 | 0.274
57 | CCGAAAACUUAUCUAGAAATT against BC023105 | -0.846
58 | GCAGAGGAUAUAAAACAAGTT against Pde2a | -0.86
59 | GGGUUUUAUGACCUUCAAGTT against Zkscan14 | 0.655
60 | GGCUUCAUUCUUGUCCUCCTT against Reg3b | -0.105
61 | GCAUGCUAGAAGCUAAAAATT against Golga3 | 1.48
62 | GGUGAGUGAUCUUCAGAACTT against Snx13 | 0.311
63 | GGUCAAGUCACUGGUGACGTT against Fabp3 | -1.73
64 | GGAAUACCAUGUUACAAUUTT against Reln | 0.816
65 | GGCUUAAGUGUGCAGCUACTT against B3gnt4 | -0.479
66 | GGCUCAUCAGAUGUAAACATT against Efcab6 | -2.13 (active)
67 | CGAAAUUGUGAUGAUGAACTT against Mast1 | -0.799
68 | GGCAUAAACCACUUCCAGCTT against Dedd2 | 0.342
69 | CUACUUCGAGAACAUGGGUTT against Tpgs1 | -0.749
